In PubChem BioAssay (NCATS):
Records with an inconclusive call do not appear. Unmarked numbers belong to inactive results. Calls come from the whole dose curve; as a rule, active = well fitted inhibition curve with a large enough effect; inconclusive = small, poorly fitted or top-dose-only effect; inactive = flat fitted curve, though single readings scatter.

Target: Calcium and integrin-binding protein 1 (Homo sapiens) (UniProt Q99828)
Assay: Primary qHTS for Identification of Calcium Integrin Binding Protein 1 (CIB1) Competitor (AID 1508620); note: top concentration of the series differs between compounds
Details: CIB1-GST / FITC-alphaIIb peptide fluorescence polarization; series mostly up to 114 µM; activity change, negative = inhibition: at the top concentration
Outline: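 Fluorescence polarization competition: GST-tagged CIB1 (1 uM final) preincubated with compound 15 min at room temperature, then FITC-labelled alphaIIb peptide (100 nM final) added. After 15 min at room temperature, polarization read at Ex 480/Em 540.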
% is set by controls: 0 for no effect and ±100 for the full control effect.

Chain of Calcium and integrin-binding protein 1 (Homo sapiens) (Q99828 whole entry, looked up): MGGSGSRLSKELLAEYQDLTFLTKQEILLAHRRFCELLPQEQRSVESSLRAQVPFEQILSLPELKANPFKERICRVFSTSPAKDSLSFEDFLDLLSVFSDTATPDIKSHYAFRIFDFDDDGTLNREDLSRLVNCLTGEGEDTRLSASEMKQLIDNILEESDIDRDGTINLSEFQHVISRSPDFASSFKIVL

Row | SMILES | activity change, negative = inhibition
1 | Nc1c(-c2ccccc2)cc[nH]c1=O | -8.82%
2 | Cc1ccc(-c2ccc(CNc3nc(-c4ccccc4C(C)C)ncc3F)cc2)cn1 | 0.852%
3 | N#Cc1cccc(S(=O)(=O)N2CCN(S(=O)(=O)c3ccc4c(c3)OCCO4)CC2)c1 | -4.35%
4 | CC(C)c1ccccc1-c1nc(NCc2ccc(-c3cccnc3)cc2)c2occc2n1 | -0.709%
5 | O=S(=O)(c1ccc2ccccc2c1)N1CCN(S(=O)(=O)c2c(F)cccc2F)CC1 | -1.01%
6 | O=S(=O)(c1ccc(F)cc1)N1CCN(S(=O)(=O)c2ccc3c(c2)OCCO3)CC1 | 4.69%
7 | Cn1nnnc1Sc1ncnc2scc(-c3ccc([N+](=O)[O-])cc3)c12 | -17.5%
8 | C(=Nc1cccnc1)c1cccs1 | 1.85%
9 | CC(C)(C)c1ccc(Nc2nc(C#N)nc(NC3CCCC3)n2)cc1 | 3.45%
10 | CC(=O)N1CCN(c2ccc(NCc3ccc4c(c3)OCO4)cc2)CC1 | -10.5%
11 | O=[S+]([O-])(c1cc2ccccc2o1)N1CCN([S+](=O)([O-])c2c(F)cccc2F)CC1 | 0.977%
12 | Cn1ccc2cc(-c3ccc4ncnc(NCc5cccs5)c4c3)ccc21 | 6.55%
13 | O=C1Nc2ccccc2/C1=C\c1ccc(C(=O)O)cc1 | -6.69%
14 | COc1ccc(C2=Nn3c(nnc3-c3ccccc3O)SC2)cc1 | -0.42%
15 | CCCCn1cnc2cc(C(=O)N3CCCCC3)ccc21 | -5.51%
16 | O=[S+]([O-])(Nc1ccccc1)c1ccc(NCc2cccc(C(F)(F)F)c2F)cc1 | -3.91%
17 | COC(=O)c1ccc(Nc2nc(-c3ccncc3)nc3ccccc23)cc1OC | 1.55%
18 | Cc1ccc(OCCn2c(CCNC(=O)c3ccc(C#N)cc3)nc3ccccc32)cc1 | 1.57%
